We go through 15 molecules from ChEMBL document CHEMBL3433997, “St. Jude Leishmania screening dataset” (2016).

Where “and” joins values, the source holds several entries; their conditions need not be identical. Identical values can stand only once.

Sequence of Solute carrier family 2, facilitated glucose transporter member 1 (Homo sapiens) (P11166 whole entry): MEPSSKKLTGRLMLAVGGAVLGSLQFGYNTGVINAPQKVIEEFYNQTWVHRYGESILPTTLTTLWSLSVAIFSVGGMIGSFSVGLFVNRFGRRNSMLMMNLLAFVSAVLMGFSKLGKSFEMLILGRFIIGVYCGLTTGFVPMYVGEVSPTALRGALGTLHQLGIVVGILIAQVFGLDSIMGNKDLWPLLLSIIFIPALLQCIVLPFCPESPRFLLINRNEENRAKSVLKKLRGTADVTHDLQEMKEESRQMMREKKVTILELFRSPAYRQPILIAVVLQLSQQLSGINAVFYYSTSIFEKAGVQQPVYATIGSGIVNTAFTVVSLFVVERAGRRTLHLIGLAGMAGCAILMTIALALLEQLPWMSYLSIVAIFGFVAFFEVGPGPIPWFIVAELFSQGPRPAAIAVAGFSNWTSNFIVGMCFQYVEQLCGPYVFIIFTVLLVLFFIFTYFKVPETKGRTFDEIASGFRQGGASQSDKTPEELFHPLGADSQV

The assay has as its target Solute carrier family 2, facilitated glucose transporter member 1 (Homo sapiens) (UniProt P11166). Briefly: ST_JUDE_LEISH: Cytotoxicity at 2uM final concentration against transgenic Leishmania Mexicana promastigotes LmGLUT1 that are glucose transport deficient and complemented with the human glucose transporter GLUT1. Activity is measured by DNA content using SYBR green in vitro. In kind it is functional.
Consider `C=C[C@H]1CN2CC[C@H]1C[C@H]2[C@H](O)c1ccnc2ccccc12`, for which the inhibition amounted to 0.68%.

For the molecule `CCCCCCC(CC)c1cc(O)c2c(c1)OC(C)(C)c1ccncc1-2` (stereo not given), the inhibition stood at 3.06%. In the case of `O=C(C=C1c2ccccc2-c2ccccc21)NC1CCC(CN2CCC(c3c[nH]c4ccccc34)CC2)CC1` (stereo not given), the inhibition was 0.2% and -2.16%. Take `CC[C@H]1CN2CC[C@H]1C[C@H]2[C@H](O)c1cc(-c2ccc(C)cc2)nc2ccc(OC)cc12`: the inhibition was found to be 1.44%. For `S=C(NCCc1ccc(Cl)cc1)NC1CCC(CN2CCC(c3c[nH]c4ccccc34)CC2)CC1` (stereo not given), the inhibition is 2.11% and -0.48%. Under `Cc1[nH]c2ccc(O)cc2c1C1CCN(CC2CCC(NC(=O)/C=C/c3ccc(Cl)c(Cl)c3)CC2)CC1` (stereo not given) stands 0.37%; under `CCOC(=O)c1c(CN2CCN(C)CC2)n(Cc2ccccc2)c2cc(Br)c(O)cc12`, 17.4%; under `CC[C@H]1CN2CC[C@H]1C[C@H]2[C@H](O)c1cc(/C=C/c2ccccc2)nc2ccc(OC)cc12`, 0.9%.

For `C=C[C@H]1CN2CC[C@H]1C[C@H]2[C@H](O)c1cc(-c2ccc(Cl)cc2)nc2ccc(OC)cc12`, the inhibition amounted to 1.16%. As to `CCCCC/C=C/C(=O)NC1CCC(CN2CCC(c3c[nH]c4ccccc34)CC2)CC1` (stereo not given), the inhibition stood at 2.84%.

In the case of `CC(Cc1ccc(SC(C)(C)C)cc1)NCC(O)c1cccc(Cl)c1` (stereo not given), the inhibition is -1.59%. In the case of `Cc1cc2ccc(CNCCc3ccccc3Br)cc2nc1N` it was 3.28%; in that of `Oc1ccc(Cl)cc1CN1CCC(CCOC(c2ccccc2)c2ccccc2)CC1`, 9.61%; in that of `CCN(Cc1ccccc1)CC(O)c1ccc(Cl)c(Cl)c1` (stereo not given), 0.91%.

On to `COC(=O)CN(C(=O)/C=C/c1ccc(Cl)c(Cl)c1)C1CCC(CN2CCC(c3c[nH]c4ccccc34)CC2)CC1` (stereo not given), for which the inhibition came to 1.07%.

Usually inhibition stands for the drop in the measured response relative to a control, in per cent.
